# Screening results as filed in PubChem.
# ELG1 genotoxic: qHTS screen for small molecules that induce genotoxicity in human embryonic kidney (HEK293T) cells expressing luciferase-tagged ELG1; HEK293T ELG1-luciferase reporter, luminescence, 16 h; Potency, µM (series often up to 46 µM), without a hit: at the top dose activity change, positive = activation, most hits filed as activators; 330,000 compounds, 1.3% hits; further: % of control where 0% means no effect; nearly all actives have a fitted effect of over 60% in size
#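 Quantitative HTS format in 1536-well plates. HEK293T ELG1-luciferase reporter cells receive test compound and are incubated 16 hr at 37 °C, 5% CO2; ONE-Glo added, 30 min room temperature, then luminescence read.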
# SMN2 splice up: qHTS Assay for Enhancers of SMN2 Splice Variant Expression | HEK293 SMN2-luciferase splicing reporter, luminescence, 30-36 h | Potency, µM (top dose mostly 46.1 µM), for the others: at the highest dose activity change, positive = activation, actives largely listed as activators | 210,000 compounds, 2.8% hits | AID 1458, 2008; further: % of control where 0% means no effect; nearly all actives have a fitted effect of over 55% in size
#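 HEK293 cells carry an SMN2 […]–luciferase reporter in which exon 7 inclusion puts luciferase in frame. Cells were plated 10-12 h before compound addition, then incubated 30-36 h at 37C. ONE-Glo luminescence was read; sodium butyrate at 4.5 mM final served as control.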
# NPC1 promoter act: qHTS Assay for NPC1 Promoter Activators; 320,000 compounds, 2.4% hits; Potency, µM (doses to about 9.22 µM), for inactives: at the top dose activation, most hits filed as activators; Huh7 NPC1 promoter luciferase reporter, 24 h; further: % of control where 0% means no effect; nearly all actives have a fitted effect of over 60% in size
#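 Luciferase expression driven by the NPC1 promoter was measured in stably transfected Huh7 cells after a 24 h compound incubation, using a luciferase reagent and a luminescence read.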
# FLuc modulator: qHTS profiling assay for firefly luciferase inhibitor/activator using purifed enzyme and Km concentrations of substrates (counterscreen for miR-21 project); AID 588342, 2011; Luciferin 4-monooxygenase (Photinus pyralis), P08659; Potency, µM (titrated, usually from 57.5 µM), for inactives: at the top dose activity change, negative = inhibition, usual class: inhibitors; purified FLuc, Km substrates, luminescence inhibition; 360,000 compounds, 6.9% hits;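 further: plate controls were vehicle for no effect and reference inhibitor for full effect; nearly all actives have a fitted effect of over 55% in size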
# Target sequence (P08659 whole entry, looked up): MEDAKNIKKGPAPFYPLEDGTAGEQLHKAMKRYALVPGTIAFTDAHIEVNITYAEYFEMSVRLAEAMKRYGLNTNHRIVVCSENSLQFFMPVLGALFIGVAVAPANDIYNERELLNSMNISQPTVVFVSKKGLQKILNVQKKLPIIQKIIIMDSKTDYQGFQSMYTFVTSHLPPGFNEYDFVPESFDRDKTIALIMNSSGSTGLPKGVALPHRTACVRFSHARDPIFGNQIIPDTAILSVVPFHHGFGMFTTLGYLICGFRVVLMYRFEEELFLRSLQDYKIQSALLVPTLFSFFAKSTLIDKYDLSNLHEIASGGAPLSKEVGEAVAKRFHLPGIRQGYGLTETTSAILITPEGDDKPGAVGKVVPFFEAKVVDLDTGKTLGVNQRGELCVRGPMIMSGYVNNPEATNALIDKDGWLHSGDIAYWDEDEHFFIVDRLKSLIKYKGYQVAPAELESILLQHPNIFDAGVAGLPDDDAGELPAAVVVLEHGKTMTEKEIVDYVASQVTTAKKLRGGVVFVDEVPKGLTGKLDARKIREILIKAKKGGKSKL
#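 Purified P. pyralis luciferase, 10 nM final, with Km-level 10 uM D-luciferin and 10 uM ATP in 50 mM Tris acetate pH 7.5, 10 mM Mg acetate, 0.01% Tween-20, 0.05% BSA; 6-point qHTS titration about 60 µM downward; luminescence read.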
# Rab9 promoter act: qHTS Assay for Rab9 Promoter Activators; Huh7 Rab9 promoter-luciferase reporter, luminescence, 24 h; Potency, µM (top dose mostly 9.22 µM), inactives show at the top dose activation, negative = inhibition, most hits filed as activators; 320,000 compounds, 2.8% hits; further: % of control where 0% means no effect; nearly all actives have a fitted effect of over 60% in size
#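 Luciferase signal after 10 min detection reagent at ambient indicates Rab9 promoter upregulation; stably transfected Huh7 cells were treated 24 h with compound in DMSO at 37 °C, 5% CO2.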
# Numbers without * were called inactive; ? = inconclusive; nt = no result shown; [ ] = another dose, or the depositor's remark. A selection: hits, their analogues and other compounds. The true share with any hit is near 7.5%. The call rests on the fitted dose curve; in most records, active means well fitted curve in the direction sought with a large enough effect; inconclusive means small, poorly fitted or top-dose-only effect, or another doubt; inactive means no such curve, though single readings can be large; an effect the other way counts as inactive or inconclusive. Potency means the concentration at half of the fitted maximal effect.
SMILES,ELG1 genotoxic,SMN2 splice up,NPC1 promoter act,FLuc modulator,Rab9 promoter act
Cc1ccc(N/N=C/c2c(O)cc(C)oc2=O)cc1,7%,-46%,4%,13µM*,0%
Nc1nc(SCc2ccc(Br)cc2)[nH]c(=O)c1-c1ccccc1,0%,nt,5%,-7%,2%
CCCCNC(=O)C1CCN(C(=O)N2CC(C)Oc3ccc(Cl)cc32)CC1 (configuration not stated),nt,nt,nt,1%,nt
CCOc1cccc(/C=C(/C#N)c2nc3ccccc3[nH]2)c1OCC(=O)O,0%,nt,-5%,?,0%
CN(c1ccc(C(=O)NCCSC(C)(C)C)cc1)S(=O)(=O)c1ccccc1,-5%,nt,-1%,0%,-4%
Cc1ccc(-n2nnc(-c3cccnc3Cl)n2)cc1,5.8µM*,nt,0.79µM*,0.76µM*,0.79µM*
C/C(Cc1ccccc1)=N\NC(=O)CNC(=O)COc1cccc(C)c1,0%,nt,0%,0%,-3%
Brc1ccccc1-c1nnc(COc2ncnc3c2cnn3-c2ccccc2)o1,-6%,-42%,-1%,?,2%
CCCCCCCCCCCC(=O)NC(C(=O)OCC)C(O)c1cccc([N+](=O)[O-])c1 (configuration not stated),0%,-28%,-1%,1%,-3%
Brc1ccc2oc3c(N4CCOCC4)ncnc3c2c1,15%,19%,?,15µM*,?
O=[N+]([O-])c1cc(-c2nc(-c3ccccn3)no2)ccc1NCc1ccccc1,nt,nt,nt,-18%,nt
CC/C(=N\NC(=O)c1c[nH]c2ccccc12)c1cccs1,?,18µM*,2.8µM*,5.4µM*,2.8µM*
Cc1ccc(NC(=O)c2ccc3c(c2)C(=O)N(CC2CCCO2)C3=O)cc1C (configuration not stated),2%,nt,0%,11µM*,14%
Cn1ccc(NC(=O)c2ccc(Cl)cc2)n1,?,nt,4%,?,19%
COc1ccc(CNc2ncnc3onc(C)c23)cc1,nt,nt,nt,-6%,nt
Cc1ccc(OCn2c(=O)sc3ccccc32)cc1,16µM*,?,?,24µM*,?
CCN1CCN(Cc2c(O)ccc3c2O/C(=C\c2ccc(C)cc2)C3=O)CC1,-2%,-1%,-12%,?,-2%
COc1ccc2cc(C(=O)CS(=O)(=O)c3ccccc3)c(=O)oc2c1,?,nt,-11%,0.95µM*,0%
O=C(CNC(=O)c1ccc2c(c1)OCO2)NCCOc1ccc(Cl)cc1,2%,nt,nt,nt,nt
Cc1c(NS(C)(=O)=O)cccc1-c1nc2cccnc2s1,-7%,nt,?,17µM*,?
CCc1ccc(OCC(=O)Oc2ccc([N+](=O)[O-])cc2)cc1,0%,nt,2%,?,-1%
CCN1C(=O)c2ccc(C(=O)Nc3nccs3)cc2C1=O,0%,2%,0%,?,-3%
Cc1ccc(OCC(=O)NNC(=S)NC(=O)C2CCCCC2)c(C)c1,3%,nt,-6%,5%,-1%
O=C(NC1CCCCC1)C(=S)NC1CCCCC1,?,14µM*,2.8µM*,?,3.5µM*
O=C(c1ccco1)N1CCN(C(=O)c2cc(=O)[nH]c3ccccc23)CC1,2%,nt,-3%,nt,-6%
Cc1ccc(NC(=O)Nc2nnc(-c3ccccc3)o2)cc1,25%,25%,24%,?,?
CCCCCCn1cnc2c(oc3nc4c(cc32)CCCC4)c1=O,14%,11µM*,?,?,3.2µM*
COCCn1c(SCc2ccc(OC)c(F)c2)nc2ccccc2c1=O,-6%,-15%,-3%,-1%,-4%
CC(C)OC(=O)CSc1nc2cccnc2n1-c1ccc(F)cc1,1%,10%,0%,5%,-1%
S=C(NCCc1ccccc1)Nc1ccc(Br)cc1,14%,20µM*,20%,19µM*,?
